The list is not random: actives were taken first. Their share in the collection is about 1.6%.
PABP1 MLLE inh – inhibitors of PABP1 MLLE–PAM2 peptide binding, primary screen, biochemical, fluorescence polarization, FITC-PAM2, GST-MLLE; Polyadenylate-binding protein 1 (Homo sapiens), P11940; inhibition, % at 20 µM; hit rate 0.36% among 360,000; in the data active = inhibition above about 35%, passing the limit was not always enough;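 note: plate controls were DMSO wells with GST-MLLE for no effect and wells lacking GST-MLLE protein for full effect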
PABP polyA inh – PABP poly(A) RNA binding inhibitors, primary screen, biochemical, fluorescence polarization, uHTS | Polyadenylate-binding protein 1 (Homo sapiens), P11940 | inhibition, % at 35 µM | hit rate 1% among 290,000;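 note: calls also rest on retests at 20 µM and on dose response follow-up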
eIF4E-4G inh – eIF4E–eIF4G protein interaction inhibitors, primary screen, biochemical, uHTS, TR-FRET, eIF4GI fragment; inhibition, % at 21.7 µM; Eukaryotic translation initiation factor 4E (Mus musculus) + Eukaryotic translation …; hit rate 0.37% among 220,000; TR-FRET eIF4E-eIF4GI(517-606) binding, 2 h;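 active = inhibition above about 30%, limit read from the data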;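 note: 0% = full FRET control wells and 100% = background wells lacking eIF4GI fragment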
PERK inh – block of dimerizer-induced PERK translation repression, primary screen, PERK inhibitor project, CHO PERK-DD cells, SEAP luminescence, HTS; CHO PERK-DD fusion, SEAP luminescence translation reporter; inhibition, % at 5.6 µM; AID 1416, 2008; hit rate 0.17% among 220,000;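 active = inhibition above the mean inhibition of all tested compounds plus 3 SD, set separately per screening campaign, cut at about 2.9% in these data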;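 note: PERK kinase domain activated by AP20187 dimerizer at 100 nM; 0% = DMSO with dimerizer and 100% = rapamycin at 8.4 µM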
eIF4H inh – human eIF4H binding inhibitors, primary screen, translation initiation inhibitor project, biochemical, uHTS, fluorescence polarization; eIF4H fluorescence polarization binding assay; AID 2012, 2009; inhibition, % at 35 µM; hit rate 0.94% among 290,000;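 note: calls also rest on retests at 20 µM and on dose response follow-up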
Numbers without * were called inactive. Unless noted, the rule behind the calls is not given here.

CCOC(=O)c1c(C)[nH]c(C)c1C(=O)CSc1nnc(-c2cc(OC)c(OC)c(OC)c2)o1 was read as PABP1 MLLE inh -22.0, PABP polyA inh -0.5, eIF4E-4G inh 2.8, PERK inh 3.2* and eIF4H inh 0.1.
For CCSC1=C(C#N)C(c2ccc(F)cc2)CC(=O)N1 (stereo unspecified) the results were PABP1 MLLE inh -10.7, PABP polyA inh 0.8, eIF4E-4G inh 2.8, PERK inh -1.4 and eIF4H inh 4.3.
For COc1ccccc1/C=c1\sc2nc(-c3ccco3)nn2c1=O the results were PABP1 MLLE inh -2.9, PABP polyA inh 61.8*, eIF4E-4G inh 9.4, PERK inh 0.9 and eIF4H inh 90.5*.
Screening O=C(CN1C(=O)C(=O)N(C2CCCC2)C1=O)Nc1ccccc1OC(F)F returned PABP1 MLLE inh -1.9.
COC/C=C/C1=CC2=CC(=O)C(C)(OC(=O)c3cnc4ccccc4n3)C(=O)C2=CN1c1ccc(CO)cc1 (stereo unspecified) was read as PABP polyA inh 78.5* and eIF4H inh 102.4*.
Screening CC1CN(C(=O)CSc2ncnc3sccc23)CC(C)O1 (stereo unspecified) returned PABP1 MLLE inh -1.6, PABP polyA inh 20.2, eIF4E-4G inh 0.7, PERK inh 0.9 and eIF4H inh -1.8.
For COc1ccc(/C=N/Nc2ccccn2)c(OC)c1OC the results were PABP1 MLLE inh 1.7, PABP polyA inh 61.2*, eIF4E-4G inh 1.4, PERK inh 0.0 and eIF4H inh 1.9*.
`O=[N+]([O-])c1ccc(N/N=C/c2ccc(O)c(O)c2O)c(S(=O)(=O)N2CCOCC2)c1` gave PABP1 MLLE inh -13.8, PABP polyA inh 30.5*, eIF4E-4G inh 20.2, PERK inh 0.5 and eIF4H inh 89.6.
`COc1ccc(CCNC(=O)Cn2cnc3ccccc3c2=O)cc1OC` gave PABP1 MLLE inh -12.8, PABP polyA inh -7.2, eIF4E-4G inh 0.2, PERK inh -0.3 and eIF4H inh -1.2.
O=S(=O)(/N=C(/Sc1ccccc1)c1ccccc1)c1ccccc1 was read as PABP1 MLLE inh 37.6*, PABP polyA inh 15.2, eIF4E-4G inh 6.5, PERK inh -0.9 and eIF4H inh 7.0.
For Cc1cc(C)n2cc(CSc3nnc(SCc4cn5c(C)cc(C)nc5n4)s3)nc2n1 the results were PABP polyA inh -3.2, eIF4E-4G inh -3.7, PERK inh 0.6 and eIF4H inh -9.3.
For COc1ccc(N2C(=O)CC(Sc3ccccc3C(=O)O)C2=O)c([N+](=O)[O-])c1 (stereo unspecified) the results were PABP1 MLLE inh 27.7, PABP polyA inh 5.5, eIF4E-4G inh -1.6, PERK inh -0.6 and eIF4H inh -4.7.
Screening Nc1ccc(Nc2ccccc2)c(S(=O)(=O)O)c1 returned PABP1 MLLE inh -5.8, PABP polyA inh 69.0*, eIF4E-4G inh 24.9, PERK inh 1.9 and eIF4H inh 95.2*.
For COc1ccc(C(CC(=O)N2CCCC2)c2c(OC)cc(OC)c3c(-c4ccccc4)cc(=O)oc23)cc1 (stereo unspecified) the results were PABP1 MLLE inh -1.4, PABP polyA inh 28.4, eIF4E-4G inh 33.8* and eIF4H inh 87.4*.
Screening C=CCN(CC=C)C(=O)c1ccncc1 returned PABP1 MLLE inh -6.1, PABP polyA inh -3.5, eIF4E-4G inh 5.3, PERK inh -0.6 and eIF4H inh 13.1.
For N#CCC(=O)N/N=C/c1cc([N+](=O)[O-])ccc1N1CCOCC1 the results were PABP1 MLLE inh -5.0, PABP polyA inh -9.8, eIF4E-4G inh -4.1, PERK inh 0.3 and eIF4H inh 9.2.
O=C(c1cccn2c(=O)c3ccccc3nc12)N1CCN(Cc2ccc3c(c2)OCO3)CC1 was read as PABP1 MLLE inh -0.9, PABP polyA inh -4.0, PERK inh -1.0 and eIF4H inh -6.2.
`O=c1nc(/C=C/c2ccc(-c3ccc(F)cc3)o2)cc(C(F)(F)F)[nH]1` gave PABP polyA inh 121.0*, eIF4E-4G inh -3.5, PERK inh 0.0 and eIF4H inh 127.3.
Screening Cc1ccc(CN(C(=O)C(F)(F)F)C(C(=O)NC2CCCCC2)c2ccco2)cc1 (stereo unspecified) returned PABP1 MLLE inh -2.8, PABP polyA inh 20.0, eIF4E-4G inh 1.4, PERK inh -0.5 and eIF4H inh -11.1.
`COc1ccc(S(=O)Cc2ccc(C(=O)N3CCN(C(=O)c4ccco4)CC3)o2)cc1` (stereo unspecified) gave PABP1 MLLE inh -5.2, PABP polyA inh -9.8 and eIF4H inh -14.8.
For COc1ccc(Cc2noc(CN3CCC(c4ccncc4)CC3)n2)cc1OC the results were PABP1 MLLE inh -2.2, PABP polyA inh -10.2, eIF4E-4G inh 2.0, PERK inh 1.6 and eIF4H inh 10.4.
`O=c1c2c3nc4ccccc4nc3n(/N=C/c3ccco3)c2ncn1CCC1=CCCCC1` gave PABP1 MLLE inh 7.4, PABP polyA inh 18.3 and eIF4H inh 65.3*.
For O=C(N/N=C/c1ccc([N+](=O)[O-])o1)c1cc2ccccc2o1 the results were PABP1 MLLE inh -11.2, PABP polyA inh 37.2*, eIF4E-4G inh 1.2, PERK inh 1.2 and eIF4H inh 69.5*.
For CC(Oc1ccc2ccc(=O)oc2c1)C(=O)NC(Cc1c[nH]c2ccc(O)cc12)C(=O)O (stereo unspecified) the results were PABP1 MLLE inh -13.8, PABP polyA inh 45.4 and eIF4H inh 86.8*.
COc1ccc(N(CC(=O)NCCC2=CCCCC2)S(C)(=O)=O)cc1OC was read as PABP1 MLLE inh -5.9, PABP polyA inh -4.1, eIF4E-4G inh 2.6, PERK inh -1.1 and eIF4H inh -4.8.
For O=C(CSc1ccc2nnc(-c3ccccc3)n2n1)N1CCCCC1 the results were PABP1 MLLE inh 40.4*.
COc1cc(C)nc(N2CCC(C(=O)NCC3CCCO3)CC2)n1 (stereo unspecified) was read as PABP1 MLLE inh -6.2.
CC(/C=N/NC(=O)CSc1nnc(SCc2ccccc2)s1)=C\c1ccco1 was read as PABP1 MLLE inh -100.2, PABP polyA inh 2.7*, eIF4E-4G inh 2.6, PERK inh 1.0 and eIF4H inh 68.6*.
`O=C(CCCCl)Oc1ccc2cc(-c3ccc4ccccc4n3)c(=O)oc2c1` gave PABP1 MLLE inh 15.8, PABP polyA inh -11.8, eIF4E-4G inh 0.1, PERK inh 0.5 and eIF4H inh 52.3*.
O=C(N/N=C/c1cc(Br)c(Br)o1)c1cccnc1 was read as PABP1 MLLE inh 59.0*, PABP polyA inh 2.7, eIF4E-4G inh 6.1, PERK inh 0.4 and eIF4H inh inconclusive.
CNC(=O)c1[nH]cnc1C(=O)N[C@@H](Cc1ccccc1)C(=O)OC(C)(C)C was read as PABP1 MLLE inh 5.4, PABP polyA inh active, eIF4E-4G inh 3.4, PERK inh 0.9 and eIF4H inh 93.4*.
Nc1ccc2c(O)cc(S(=O)(=O)O)cc2c1 was read as PABP1 MLLE inh 48.6*.
